EPAC1 ag: qHTS for Agonist of cAMP-regulated guanine nucleotide exchange factor 3 (EPAC1): primary screen | Potency, µM (doses to about 154 µM), inactives show at the top dose activation, usual class: activators | AID 720707, 2013 | Rap guanine nucleotide exchange factor 3 (Homo sapiens), O95398 | hit rate 0.073% among 360,000 | EPAC1 agonist qHTS, biochemical assay; response scale: 100% = response to 6.5 mM cAMP; note: potency is the fitted concentration of half-maximal effect; nearly all actives have a fitted effect of over 60% in size
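Nucleotide exchange by EPAC1 (100 nM) on Rap1B–BODIPY-GDP (250 nM) in the presence of 50 uM GDP is tracked fluorescently at 480/540 nm over 30 min. Signals are normalized to a 6.5 mM cAMP control.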
IL2 activator: qHTS of IL-2 Activators; IL-2 activation reporter assay, cell-based qHTS; stimulated with anti-CD3/CD4/CD28 beads; in transgenic mouse T cells; activation, % (series mostly up to about 46 µM); hit rate 0.065% among 360,000; in the data active = activation above about 50%; inconclusive = mostly about 30% to 49%; note: 0% is about no effect
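Quantitative HTS in unstimulated transgenic mouse T cells, with memory T cells as non-tolerant control and PMA/ionomycin as tolerance-bypass control. Compound pretreatment lasted 60 minutes before 18 h bead stimulation; EGFP/DsRed fluorescence read.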
EPAC2 ag: qHTS for Agonist of cAMP-regulated guanine nucleotide exchange factor 4 (EPAC2): primary screen | Rap guanine nucleotide exchange factor 4 (Homo sapiens), Q8WZA2 | EPAC2 activation, biochemical qHTS; response scale: 100% = 6.5 mM cAMP response | Potency, µM (titrated, usually from 154 µM), for the others: at the top dose activation, actives largely listed as activators | hit rate 0.079% among 360,000 | AID 720711, 2013; note: potency is the fitted concentration of half-maximal effect; nearly all actives have a fitted effect of over 50% in size
Target sequence (Q8WZA2 whole entry, looked up): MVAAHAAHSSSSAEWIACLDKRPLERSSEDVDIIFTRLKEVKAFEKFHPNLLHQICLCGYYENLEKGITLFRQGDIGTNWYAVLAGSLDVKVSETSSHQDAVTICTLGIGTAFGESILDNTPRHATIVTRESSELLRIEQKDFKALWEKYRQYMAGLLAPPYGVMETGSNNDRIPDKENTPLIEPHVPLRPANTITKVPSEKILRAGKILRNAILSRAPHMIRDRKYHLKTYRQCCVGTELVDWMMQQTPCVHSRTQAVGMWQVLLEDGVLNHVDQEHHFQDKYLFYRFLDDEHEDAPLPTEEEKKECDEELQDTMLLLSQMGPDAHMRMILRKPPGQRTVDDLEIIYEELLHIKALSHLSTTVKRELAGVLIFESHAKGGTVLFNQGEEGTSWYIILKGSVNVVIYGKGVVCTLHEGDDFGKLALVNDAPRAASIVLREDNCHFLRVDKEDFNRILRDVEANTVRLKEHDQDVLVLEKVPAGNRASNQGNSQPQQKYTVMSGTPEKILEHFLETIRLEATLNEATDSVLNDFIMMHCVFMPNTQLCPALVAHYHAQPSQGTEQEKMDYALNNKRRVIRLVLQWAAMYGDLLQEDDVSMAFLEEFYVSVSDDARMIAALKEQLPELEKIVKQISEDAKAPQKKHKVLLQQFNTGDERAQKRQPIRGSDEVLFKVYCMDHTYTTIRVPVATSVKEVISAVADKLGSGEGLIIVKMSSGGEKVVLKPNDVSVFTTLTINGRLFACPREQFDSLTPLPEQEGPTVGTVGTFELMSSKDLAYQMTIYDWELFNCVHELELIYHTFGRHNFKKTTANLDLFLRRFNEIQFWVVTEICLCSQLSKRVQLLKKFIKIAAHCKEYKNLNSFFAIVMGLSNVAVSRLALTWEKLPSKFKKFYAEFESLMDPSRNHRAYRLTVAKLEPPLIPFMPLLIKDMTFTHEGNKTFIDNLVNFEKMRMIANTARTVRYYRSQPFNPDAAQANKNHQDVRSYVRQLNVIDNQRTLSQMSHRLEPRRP
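EPAC2 (100 nM) mixed with Rap1B loaded with BODIPY-GDP (250 nM) plus 50 uM unlabeled GDP; compounds pinned in, 5 min RT, then read every 5 min for 30 min (ex 480, em 540 nm). Normalized to cAMP control.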
PKM2 activator: qHTS Assay for Activators of Human Muscle isoform 2 Pyruvate Kinase | Pyruvate kinase PKM (Homo sapiens), P14618 | purified PKM2, Kinase-Glo ATP luminescence, activation; response scale: 0% is enzyme alone, no compound | Potency, µM (highest dose often 57.5 µM), inactives show at the top dose activation, actives largely listed as activators | hit rate 0.34% among 260,000 | AID 1631, 2009; note: potency is the fitted concentration of half-maximal effect; % is set by controls: 0 for no effect and ±100 for the full control effect; nearly all actives have a fitted effect of over 55% in size
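Purified hPK-M2 (>95% pure) converted ADP (0.1 mM final) to ATP with 0.5 mM PEP in 50 mM imidazole pH7.2, KCl, MgCl2, Tween 20, BSA; 1 h at room temperature. ATP detected by Kinase-Glo luminescence.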
EPAC1 antag: qHTS for Antagonist of cAMP-regulated guanine nucleotide exchange factor 3 (EPAC1): primary screen | Potency, µM (top dose mostly 115 µM), for inactives: at the top dose activity change, negative = inhibition, hits mostly inhibitors | Rap guanine nucleotide exchange factor 3 (Homo sapiens), O95398 | hit rate 0.14% among 360,000 | EPAC1 GEF assay, Rap1b-BODIPY-GDP exchange fluorescence;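 note: potency is the fitted concentration of half-maximal effect; plate controls were vehicle for no effect and positive control for full effect; nearly all actives have a fitted effect of over 50% in size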
EPAC2 antag: qHTS for Antagonist of cAMP-regulated guanine nucleotide exchange factor 2 (EPAC2): primary screen; Rap guanine nucleotide exchange factor 4 (Homo sapiens), Q8WZA2; EPAC2 GEF exchange of Rap1B-BODIPY-GDP, fluorescence; Potency, µM (series often up to 114 µM), inactives show at the highest dose activity, negative = inhibition, actives largely listed as inhibitors; hit rate 0.18% among 360,000; note: potency is the fitted concentration of half-maximal effect; % is set by controls: 0 for no effect and ±100 for the full control effect; nearly all actives have a fitted effect of over 45% in size
* marks the source's active call; other numbers are inactive results; ? = inconclusive; nt = no result shown; [ ] = dose if it differs, or a comment. Shown are actives, neighbours in structure and some others; about 0.64% of the full set was active somewhere. Unless noted, calls come from the whole dose curve; as a rule, active = well fitted curve in the direction sought with a large enough effect; inconclusive = small, poorly fitted or top-dose-only effect, or another doubt; inactive = no such curve, though single readings can be large; an effect the other way counts as inactive or inconclusive.

SMILES	EPAC1 ag	IL2 activator	EPAC2 ag	PKM2 activator	EPAC1 antag	EPAC2 antag
CN(C)CCNC(=O)c1sc2nc(-c3ccccc3)cc(C(F)(F)F)c2c1N	5%	-1	2%	-1%	-9%	-9%
O=C(COC(=O)c1ccc[nH]c1=O)NC1CC1	14%	2	6%	nt	-9%	4%
C=CCNC(=S)N1CCN(Cc2ccccc2)CC1	-6%	0	-2%	1%	1%	16%
CN(C)c1ccc(/C=N/NC(=O)c2cnc3ccccc3c2)cc1	1%	170*	-8%	-2%	12%	-4%
CN1OC[C@@H]2CN(Cc3cc(Cl)cc(Cl)c3)[C@H](c3cccc(Br)c3)C[C@@H]21	-12%	-1	-8%	nt	-2%	-6%
Clc1ccc(-c2nc3cnccn3c2Nc2ccc3c(c2)OCO3)cc1	-7%	-1	5%	18%	?	-23%
O=C1C(Cl)=C(N2CCC(C(=O)O)CC2)C(=O)c2ccccc21	9%	-3	10%	8%	?	?
CN(C)C(=O)CSc1nnc2sc3ccccc3n12	-3%	0	-1%	-12%	1%	10%
OC(c1ccc(-c2ccccc2)cc1)c1ncc(-c2ccc(F)cc2)[nH]1 (configuration not stated)	-6%	-1	4%	nt	-28%	-14%
CCc1nc2c(OCc3ccc(C(F)(F)F)cc3)cccn2c1N(C)C(=O)c1ccc(C)cc1	-31%	-1	-6%	nt	-21%	16µM*
CCOC(=O)Cc1csc(N/N=C\c2ccccc2OC)n1	3%	-1	12%	8%[11.5 µM]	-8%	4%
Cn1nc(-c2ccccc2)c2nc3ccccc3nc21	9%	0	100µM*	-2%	10%	291%
O=C(COC(=O)/C=C/c1cccs1)Nc1ccc(F)cc1	-5%	1	0%	nt	-1%	12%
CN(C)c1ccc(/C=C/C(=O)c2c(O)c3ccccc3oc2=O)cc1	1%	-4	21%	-6%	?	-2%
Cc1ccc2nc(/C(C#N)=C\c3ccc(N4CCOCC4)o3)[nH]c2c1	?	?	40µM*	-1%	41%	17%
CCOC(=O)COc1ccc(Br)cc1/C=C/c1[nH]c(=O)[nH]c(=O)c1[N+](=O)[O-]	-5%	0	2%	21%	32µM*	-5%
O=[N+]([O-])c1cccc(-c2noc(-c3ccco3)n2)c1	5%	0	9%	2%	-2%	3%
Cc1ccc(C)c(COC(=O)CCN=C2NS(=O)(=O)c3ccccc32)c1	8%	-2	-11%	nt	10%	-10%
CC(=O)N1CCc2cc(S(=O)(=O)Nc3cccc(C(F)(F)F)c3)ccc21	11%	-2	-6%	25µM*	-11%	-8%
O=C(c1cc(COc2ccc(F)cc2Cl)on1)N(CCO)Cc1cccs1	6%	-2	2%	nt	-13%	-11%
CCc1ccc(S(=O)(=O)Nc2cc(SCC(=O)O)c(O)c3ccccc23)cc1	?	-1	10%	?	89µM*	?
CC(C)(C)C(=O)/C=c1\s/c(=C\c2ccc(-c3ccc([N+](=O)[O-])cc3)o2)c(=O)n1CC(=O)NC(N)=O	-8%	164*	8%	9%	19%	28%
CS(=O)(=O)Nc1ccc(C2=NN(C(=O)c3ccco3)C(c3ccc(F)cc3)C2)cc1 (configuration not stated)	2%	-2	9%	13µM*	-2%	-7%
Cc1ccc(S(=O)(=O)c2nc(-c3ccco3)oc2SC(C)C)cc1	11%	0	13%	2%	-11%	56µM*
Cc1cccc(NC(=O)Cn2c(O)c(N=NC(=O)c3ccccc3O)c3ccccc32)c1	-28%	3	-3%	-1%	56µM*	2%
SMILES	EPAC1 ag	IL2 activator	EPAC2 ag	PKM2 activator	EPAC1 antag	EPAC2 antag
CC1=NOC(=O)/C1=C/c1ccc(-c2ccc(Cl)cc2)o1	nt	nt	nt	13%	nt	nt
CC1=NOC(=O)/C1=C\c1ccc(-c2cc(Cl)ccc2Cl)o1	3%	-5	1%	18%	-12%	79µM*
COC(=O)c1cn(C(=O)c2cc(OC)c(OC)c(OC)c2)c2ccccc12	-1%	-3	5%	-4%[11.5 µM]	1%	18µM*
COc1ccc(OCc2nn3c(Cn4cnc5ccccc54)nnc3s2)cc1	7%	-1	1%	25µM*	3%	0%
Cc1nc(N2C(=O)C(=O)/C(=C(/O)c3ccccc3)C2c2ccco2)sc1C (configuration not stated)	-3%	1	4µM*	7%	9%	14%
O=C(CCN1C(=O)/C(=C/C=C/c2ccccc2)SC1=S)Nc1cccnc1	12%	69*	-2%	26%	-3%	1%
CCOC(=O)c1c(C)[nH]c(C(=O)COC(=O)c2ccco2)c1C	-1%	1	1%	nt	4%	5%
Cc1cccn2c(=O)c3cc(C(=O)NC4CCCCC4)c(=N)n(Cc4ccc(F)cc4)c3nc12	2%	154*	-13%	-9%[0.46 µM]	3%	13%
Oc1c(Cl)cc(Cl)cc1Sc1cc(Cl)cc(Cl)c1O	nt	nt	nt	0%	nt	nt
CCN(CC)S(=O)(=O)c1ccc(C(=O)Nc2ccc(Cc3ccncc3)cc2)cc1	2%	-3	7%	3%	-14%	-16%
Clc1ccccc1C(c1ccccc1)(c1ccccc1)n1ccnc1	5%	0	20%	-1%	-4%	14µM*
O=C(Nc1ncc2c(n1)CC(c1ccco1)CC2=O)c1ccco1 (configuration not stated)	-6%	-2	4%	28µM*	-19%	4%
C/C(=C\C(=O)c1ccccc1)Nc1ccc(O)cc1	21%	-1	3%	3%	71µM*	3%
O=C(Nc1ccccc1)c1cccnc1NCCc1ccccc1	5%	1	6%	-13%	-12%	-19%

High-throughput results (PubChem BioAssay)
